Hits are enriched below; roughly 0.83% of the tested compounds scored in any of these assays.
Menin MLL FP FL: menin-MLL binding inhibition, fluorescein peptide. Fluorescence polarization, fluorescein-MLL peptide displacement from menin. AID 1766. FP activity change, % at 61.4 µM. 290,000 tested, under 10 active; active means well fitted curve in the direction sought with a large enough effect in the polarisation, not every such curve was filed as active; inconclusive means small, poorly fitted or top-dose-only effect, or effect the other way, or a change in a side signal; inactive means no such curve, though single readings can be large or run the other way; the % refers to the polarisation; further: % of control where 0% means no effect
Menin MLL FP TR: inhibitors of human menin-MLL interaction, mutant MLL peptide | O00255 | Menin + Texas Red MLL mutant peptide, fluorescence polarization | Potency, µM (series often up to 61.6 µM), for inactives: at the top dose FP activity change, negative = inhibition, most hits filed as inhibitors | actives 0.23% (n = 270,000); active means well fitted inhibition curve with a large enough effect in the polarisation, with a control signal flat, not every such curve was filed as active; inconclusive means small, poorly fitted or top-dose-only effect, or effect the other way, or a change in a side signal; inactive means no such curve, though single readings can be large or run the other way; the % refers to the polarisation; further: potency means the concentration at half of the fitted maximal effect; % of control where 0% means no effect
Six1-Eya2 inh: blocks human Six1 binding to Eya2; Q15475+O00167; AlphaScreen GST-Six1/His-Eya2 binding, biochemical; stronger effect = lower value; activity change, % (no concentration beside the values); actives 0.56% (n = 360,000); further: on the % scale 0 is the no-effect control and ±100 the full control effect
Target sequence (O00167 whole entry, looked up): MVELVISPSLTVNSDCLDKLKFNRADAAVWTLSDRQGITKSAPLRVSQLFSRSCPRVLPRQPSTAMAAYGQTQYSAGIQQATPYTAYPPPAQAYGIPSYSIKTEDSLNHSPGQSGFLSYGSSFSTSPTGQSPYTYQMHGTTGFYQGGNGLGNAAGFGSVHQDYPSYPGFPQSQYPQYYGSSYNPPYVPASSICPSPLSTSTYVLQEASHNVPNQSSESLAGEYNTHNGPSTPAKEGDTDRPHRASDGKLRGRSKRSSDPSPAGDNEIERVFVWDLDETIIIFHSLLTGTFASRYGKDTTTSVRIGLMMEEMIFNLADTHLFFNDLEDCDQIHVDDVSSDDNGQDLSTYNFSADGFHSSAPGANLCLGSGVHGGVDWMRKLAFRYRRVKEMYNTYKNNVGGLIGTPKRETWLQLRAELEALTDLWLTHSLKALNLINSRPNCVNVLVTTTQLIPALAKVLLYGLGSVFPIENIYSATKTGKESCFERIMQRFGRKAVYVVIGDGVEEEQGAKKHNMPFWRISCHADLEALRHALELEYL
Target sequence (Q15475 whole entry, looked up): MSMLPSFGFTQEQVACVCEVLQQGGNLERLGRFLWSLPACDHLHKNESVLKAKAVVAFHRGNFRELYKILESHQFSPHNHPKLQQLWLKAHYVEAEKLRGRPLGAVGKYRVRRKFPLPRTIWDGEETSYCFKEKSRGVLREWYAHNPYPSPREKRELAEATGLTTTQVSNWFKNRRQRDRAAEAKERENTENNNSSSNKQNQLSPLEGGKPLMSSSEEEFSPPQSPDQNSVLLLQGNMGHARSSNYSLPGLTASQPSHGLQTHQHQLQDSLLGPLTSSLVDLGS
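Compounds are tested against tagged Six1 and Eya2 proteins bridged by glutathione donor and nickel acceptor beads; after a one-hour incubation at 37 °C without light, AlphaScreen emission is recorded.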
GLS inh: glutaminase GLS (human) inhibition. O94925. Potency, µM (series often up to 45.5 µM), inactives show at the highest dose activity change, negative = inhibition, hits mostly inhibitors. actives 0.21% (n = 410,000). GLS enzymatic activity, qHTS titration; active means well fitted inhibition curve with a large enough effect; inconclusive means small, poorly fitted or top-dose-only effect, or another doubt; inactive means no such curve, though single readings can be large or run the other way; further: potency means the concentration at half of the fitted maximal effect; on the % scale 0 is the no-effect control and ±100 the full control effect
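hKGA in 45 mM KH2PO4 (pH 8.2), 0.02% Tween-20 with compound, then 1mM L-Glutamine (stock as added) plus glutamate oxidase/HRP/Amplex red coupling mix. Fluorescence read initially and after 30 min at RT; signal change reflects glutamate formation.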
CtBP-E1A blk: blocks the CtBP interaction with E1A | AlphaScreen GST-E1A/His-CtBP binding, 1536-well; stronger effect = lower value | actives 0.49% (n = 340,000) | AID 651724 | activity change, % (no concentration beside the values); further: on the % scale 0 is the no-effect control and ±100 the full control effect
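AlphaScreen with 125 nM GST-E1A and 125 nM His-CtBP (5X stocks) in Tris pH 8.0, 300 mM NaCl, BSA, Tween 20, TCEP. Compounds preincubated 2 h at 37 deg C, then glutathione donor/nickel acceptor beads added for 1 h at 37 deg C in dark.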
CXXC DNA block: blocks binding of human MLL CXXC domain to DNA. AID 2662. actives 0.037% (n = 290,000). MLL-CXXC / FITC-HOXA9 DNA fluorescence polarization. Q03164. Potency, µM (highest dose often 115 µM), for inactives: at the top dose activity change, negative = inhibition, actives largely listed as inhibitors; active means well fitted inhibition curve with a large enough effect in the polarisation, with a control signal flat, not every such curve was filed as active; inconclusive means small, poorly fitted or top-dose-only effect, or effect the other way, or a change in a side signal; inactive means no such curve, though single readings can be large or run the other way; the % refers to the polarisation; further: potency means the concentration at half of the fitted maximal effect
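Fluorescence polarization: 7 uM MLL-CXXC (stock) preincubated 5 min with compounds, then 50 nM fluorescein-HOX-A9 DNA (stock) added; 30 min ambient. Buffer 50 mM Tris-HCl pH 7.5, 50 mM NaCl, 1 mM DTT, 0.05% BSA.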
Starred values were filed as active, the others as inactive; ? = inconclusive; . = no result given. Unless noted, no stated cut-off is given here; in the data, active means activity change below about -65%; inconclusive means mostly about -30% to -63%; inactive means weaker than that.

SMILES	Menin MLL FP FL	Menin MLL FP TR	Six1-Eya2 inh	GLS inh	CtBP-E1A blk	CXXC DNA block
COc1ccc(N2CCN(Cc3cc(=O)oc4cc5c(cc34)CCCC5)CC2)cc1	3	-3%	-11	17%	-1	6%
O=c1[nH]c(N/N=C/c2cc3c(cc2[N+](=O)[O-])OCO3)nc2ccccc12	-7	.	4	-9%	.	7%
Cc1ccc(Cn2c(=O)c3ccccc3n3c(-c4cccc(O)c4)nnc23)cc1	.	.	.	0%	.	.
O=C(N/N=C/c1cccc2nccnc12)c1ccncc1	4	.	-68*	-15%	-89*	27%
Nc1nc(-c2ccccc2)c(N=Nc2ccccc2Cl)s1	3	?	-76*	-13%	-67*	?
COc1ccc(NC(=O)c2cccn2-c2nnc(N3CCCCC3)s2)cc1	.	.	.	-9%	.	.
CC[C@H]1[C@@H]2C=C[C@@H]3[C@H]4C/C=C\C(=O)NCCC[C@@H]5NC(=O)C(=C5O)C(=O)CC[C@@H]4C[C@@H]3[C@H]2C[C@H]1C	0	-6%	.	.	.	.
Cc1cccc(CSc2cccc3cccnc23)c1	2	36%	-90*	3%	-92*	4%
CCOC(=O)c1[nH]c2c(c1Cc1ccccc1)C(=O)CC(c1ccc(Cl)cc1)C2 (centres undefined)	.	.	.	-3%	.	.
Cc1ccc(NC(=O)N2CCC(N3CCN(Cc4ccccc4)C(=O)C3=O)CC2)cc1Cl	.	.	.	4%	.	.
COc1ccc(NS(=O)(=O)c2cc(N)ccc2N2CCOCC2)cc1	2	7%	-4	33%	-5	-3%
Cc1ccccc1-c1nn(-c2ccc(F)cc2F)cc1CNCCN(C)C	2	?	-16	-10%	4	-9%
COc1ccc(-c2nnc3n2N=C(c2cc(OC)ccc2OC)CS3)cc1	4	4%	.	.	.	.
CN(C)c1ccc(/C=N/N2CCN(Cc3ccccc3Cl)CC2)cc1	-2	1%	-7	28%	-14	15%
O=C1/C(=C/c2ccc(C(=O)O)cc2)CCC/C1=C\c1ccc(C(=O)O)cc1	4	14%	-67*	3%	3	-12%
Cc1ccc(S(=O)(=O)Nc2ccc(NS(=O)(=O)c3ccc(C)cc3)c3ncccc23)cc1	0	?	.	.	.	.
O=C(O)c1ccc(-n2cccc2/C=C2/NC(=O)N(c3ccccc3)C2=O)cc1	18	.	?	10µM*	0	-10%
COc1cc(/C=C2\C(C)=C(C#N)c3nc(N)c(C#N)c(C)c32)ccc1OCC(=O)O	?	.	-73*	?	-18	-8%
O=[N+]([O-])c1ccc2c(OCc3nnc(-c4ccccc4Br)o3)ncnc2c1	-3	.	-70*	0%	-85*	15%
CC(=NNC(=S)Nc1ccccc1Cl)c1ccccn1	.	.	-90*	7%	-66*	.
Cc1ccc(NC(=O)C2C3CCC(O3)C2C(=O)O)cc1C (centres undefined)	1	-3%	0	0%	.	4%
CCOc1ccccc1/C=N/NC(=O)c1cccc(S(=O)(=O)N(CC)CC)c1	-4	22%	-12	-12%	-17	21%
C#CCn1c(C2CC(=O)N(c3ccc(OCC)cc3)C2)nc2ccccc21 (centres undefined)	.	.	.	-3%	.	.
O=C(NCc1ccc(Cl)cc1)c1cc(-c2cccs2)on1	5	28µM*	1	0%	2	6%
COc1ccc(OC)c(N2C(=O)[C@@H]3C(c4ccccc4Cl)=NO[C@@H]3C2=O)c1	7	?	-9	11µM*	-5	-2%
COc1cc(/C=N/NC(=S)NCCN2CCOCC2)cc(OC)c1O	4	-3%	-10	4µM*	-9	31%
COc1cc2c(cc1OC)CN(C(=O)/C=C/c1ccc(F)cc1)CC2	-10	?	-8	10%	-6	14%
O=C(O)c1[nH]c2ccccc2c1C(c1ccccc1)c1c(C(=O)O)[nH]c2ccccc12	-1	?	-6	11µM*	5	11%
Cc1ccc(C(=O)NNc2ncnc3c2cnn3C)cc1	3	.	3	5µM*	8	-9%
